Molecules are shown by their SMILES. Several values for one entry are separate records, joined by “and”; a condition that tells them apart may be missing. Equal entries are not always repeated. This is part of a sample that, as a whole, favours compounds with a hit. Of some 83,000 tested, about 20% had one in any assay.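 For each line, cells grew in 96-well plates with the test compound present at a single concentration for 48 hours.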 Activity calls are given as the source filed them. The calls were made as follows: active = growth percent below 10; inactive = the rest.

The assay has as its system MDA-MB-468 breast. The assay can be described thus: NCI-60 one-dose screen, 48 h (100 = growth as untreated, 0 = no growth, -100 = all killed). The following applies: 10 µM unless noted.
Take `O=C1CC2(O)CSc3nc(=O)cc(n32)N1` (stereo not given): the growth was 109% (inactive).

Take `Nc1nc(N)c2nc(CNc3ccc(C(=O)NC(CCC(=O)O)C(=O)O)cc3)cnc2n1` (stereo not given): the growth is 13.1% (inactive) and 12% (inactive).

Regarding `COC(=O)C(N)CSC(c1ccccc1)(c1ccccc1)c1ccccc1` (stereo not given), the growth was 11.5% (inactive).

Turning to `CN1CCN(c2ccc3nc(/N=C/c4ccc5sc(-c6ccc([N+](=O)[O-])cc6)nc5c4)sc3c2)CC1`, the growth was 109% (inactive).

For the compound `O=C(Nc1ccccc1OC(=O)c1ccccc1)c1ccccc1`, the growth was 59% (inactive).

For `Cc1ccc(C)c(-n2c(-c3ccc(Br)cc3)csc2=NC(=O)c2ccccc2F)c1`, the growth was 55.4% (inactive).

Turning to `O=c1c2c(=NCCN3CCCC3)cc3c(=O)n(CCCN4CCOCC4)c(=O)c4ccc(c(O)n1CCCN1CCOCC1)c2c4-3`, the growth is -49.4% (active).

As to `CCCCCCCCNC(=O)c1ccc(Cn2c(CCCC)nc3c(N)nc4ccccc4c32)cc1`, the growth was -72.6% (active).

Consider `Nc1nc(-c2cc3c(cc2Cl)NC(=O)/C3=C/c2ccc(Cl)cc2)cs1`, for which the growth was -14% (active).

For `NC(=O)CSSCC(N)=O`, the growth was 105% (inactive).

Turning to `COC(=O)C[C@@H]1CC=CC(=O)/C1=C(O)/C=C/c1ccccc1`, the growth was -85.5% (active).

For the compound `COc1ccc(C2C=C(c3ccc(OC)c(OC)c3)N=C3SC=C(C)N32)c(Br)c1` (stereo not given), the growth was 95.9% (inactive).

Take `Cc1ccc2c(n1)C(=O)C(Oc1ccc(Br)cc1)=CC2=O`: the growth is 91.3% (inactive).

In the case of `COc1ccc(NC(=O)c2sc3nc(C)c(C(=O)/C=C/c4ccccc4)cc3c2N)cc1`, the growth was 44.4% (inactive).

For `O=C(CN1C=NC2C(N3CCOCC3)=NC=NC21)c1ccc(Br)cc1` (stereo not given), the growth is 99% (inactive).

As for `COc1ccc(C2=C/C(=C\c3ccc(Cl)cc3)C(=O)N2/N=C/c2ccc(Cl)cc2)cc1`, the growth is 94.3% (inactive).

Take `c1ccc(CNCCN(CCNCc2ccccn2)Cc2ccc3ccccc3c2)nc1`: the growth was -10% (active).

Take `Cc1ccc(Nc2nc(N)nc(N)c2N=O)cc1Cl`: the growth was 40% (inactive).

For `CCCCCC(=O)OCc1ccccc1`, the growth is 97.3% (inactive).

In the case of `NS(=O)(=O)c1ccc(CCN2C(=O)/C(=C\c3ccc(Cl)cc3)C=C2c2ccc3ccccc3c2)cc1`, the growth is 91% (inactive).

Regarding `ClCc1cccc2c(CCl)cccc12`, the growth is -18.3% (active).

Take `C#Cc1ccc(-n2c(/C=C/c3ccc(Cl)c(F)c3)nc3ncccc3c2=O)cc1`: the growth is -74.5% (active).

As for `CN1CCN(Cc2ccc(NC(=O)c3cncc(C#Cc4c(N)ncc5ccc(C#N)cc45)c3)cc2C(F)(F)F)CC1`, the growth is 96.1% (inactive).

Take `CN(C)CC1CCCCCC(CN(C)C)C1=O` (stereo not given): the growth was 15.3% (inactive).

`Cc1ccc2c(n1)C(=O)C(Cl)=C(Nc1ccc(C#N)cc1)C2=O`: the growth is 51.4% (inactive).

With `OCc1nnn(-c2ccccc2)c1CO`, the growth was 125% (inactive).

For the compound `CC(=O)Oc1ccc(N2C(=O)C(Cl)=C(Nc3cccc(C(F)(F)F)c3)C2=O)cc1`, the growth is 96.1% (inactive).

With `Cc1cc(C)c2nc(C)c(C)[n+]([O-])c2c1`, the growth is 101% (inactive).

As for `C=C(C)[C@@H]1CC[C@]2(c3ncc(C)o3)CC[C@]3(C)[C@H](CC[C@@H]4[C@@](C)(CCC#N)[C@H](C(=C)C)CC[C@]43C)[C@@H]12`, the growth was -63% [100 µM] (active).

For the compound `C/C(=C(/c1ccc(Cl)cc1)c1ccc(OCCN)cc1)c1ccc(C)cc1`, the growth was 108% (inactive).

Turning to `CCN(CC)Cc1cc(Nc2ccnc3ccc(OC)cc23)ccc1O`, the growth was -3.96% (active).

Consider `O=C(Nc1ccc(OCc2nnc(-c3ccc(Cl)cc3)o2)c(F)c1)Nc1ccc(Cl)c(Cl)c1`, for which the growth is 43.2% (inactive).

Take `CC(=O)O[C@H]1CC[C@]2(C)[C@H]3CC=C4[C@@H]5CC(C)(C)CC[C@]5(C(=O)N5CCN(CCC#N)CC5)CC[C@@]4(C)[C@]3(C)CC[C@H]2C1(C)C`: the growth was 32.2% (inactive).

For `COc1cc2c(c(OC)c1OC)-c1ccc(NNC(N)=S)c(=O)cc1[C@@H](NC(C)=O)CC2`, the growth is -14.2% (active).

Take `NS(=O)(=O)c1ccc(Nc2nc3n[nH]c(Nc4ccccc4)c3c(=O)[nH]2)cc1`: the growth was 108% (inactive).

As for `NC(=S)Nc1cccc(O)c1`, the growth is 101% (inactive).

As to `CCCCCCCCOC(=O)c1ccc(O)c(OC)c1`, the growth was 99.2% (inactive).

On to `COC(=O)/C=C1\Sc2cc(F)ccc2NC1=O`, for which the growth is 99.8% (inactive).

As for `COc1cc(C2CC(c3ccc(Nc4nc(NCCO)nc(N5CCOCC5)n4)cc3)=NN2c2cc(Cl)cc(Cl)c2)cc(OC)c1OC` (stereo not given), the growth is 64% (inactive).

`COc1ccc2c(c1)c(CC(=O)NCCOCCOCC(=O)Nc1ccc(OC)c(C(N)=O)c1O)c(C)n2C(=O)c1ccc(Cl)cc1`: the growth was 88.6% (inactive).

Source of the values: PubChem BioAssay (NCI).
